Assay results published in PubChem BioAssay (EPA / NIEHS).
Results filed as inconclusive are left out. The source made the active and inactive calls. Rule for the calls, unless noted: active = hit-call score of the fitted dose curve at least 0.9, where 1 is the maximum; inconclusive = response in the unintended direction; inactive = score below 0.9.

How the values were obtained:
[1] = target: human Peroxisome Proliferator-activated Receptor alpha (PPARa), PPARA (gene 5465) (UniProt Q07869); assay: ATG_PPARa_TRANS: Attagene TRANS-FACTORIAL HepG2 Assay for human Peroxisome Proliferator-activated Receptor alpha (PPARa) (AID 2283001);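 for AC50: potency for gain of reporter signal over DMSO so agonist or activator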
Procedure, shortened: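 HepG2 cells transiently transfected with multiplexed GAL4-UAS reporters driven by exogenous chimeric NR-Gal4 proteins; reporter mRNA measured after 24 h dosing. Read-out by RT-PCR, 6-FAM labelling, HpaI digestion and capillary electrophoresis; gain of signal versus DMSO.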

[2] = target: human Peroxisome Proliferator-activated Receptor delta (PPARd), PPARD (gene 5467) (UniProt Q03181); assay: ATG_PPARd_TRANS: Attagene TRANS-FACTORIAL HepG2 Assay for human Peroxisome Proliferator-activated Receptor delta (PPARd) (AID 2283002)
Procedure, shortened: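 Fluorescence from capillary electrophoresis of labelled RT-PCR reporter fragments gives the signal; DMSO sets baseline. Cells: HepG2 transiently carrying GAL4-UAS reporter units plus chimeric nuclear receptor-Gal4 proteins, exposed to chemicals for 24 h.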

[3] = read-out: Intercellular Adhesion Molecule 1 (ICAM1), ICAM1 (gene 3383); assay: BSK_3C_ICAM1: BioMAP Diversity Plus: 3C Assay for Intercellular Adhesion Molecule 1 (ICAM1) Biomarker Activity (AID 2283003; active = hit-call score of the fitted dose curve at least 0.9, where 1 is the maximum; inactive = score below 0.9); conditions: primary human endothelial cells (HUVEC); actives raise or lower the signal
Procedure, shortened: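 HUVEC primary cells stimulated under 3C conditions; ICAM1 measured by ELISA 24 h after compound dosing. Curves fitted bidirectionally against the DMSO baseline. Overt cytotoxicity checked by SRB staining of parallel cultures.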

[4] = target: Peroxisome proliferator-activated receptor gamma (Homo sapiens) (UniProt P37231); assay: ATG_PPARg_TRANS: Attagene TRANS-FACTORIAL HepG2 Assay for human Peroxisome Proliferator-activated Receptor-gamma (PPARg) (AID 2283007)
Sequence of Peroxisome proliferator-activated receptor gamma (Homo sapiens) (P37231 whole entry, looked up, the tested form may be a part): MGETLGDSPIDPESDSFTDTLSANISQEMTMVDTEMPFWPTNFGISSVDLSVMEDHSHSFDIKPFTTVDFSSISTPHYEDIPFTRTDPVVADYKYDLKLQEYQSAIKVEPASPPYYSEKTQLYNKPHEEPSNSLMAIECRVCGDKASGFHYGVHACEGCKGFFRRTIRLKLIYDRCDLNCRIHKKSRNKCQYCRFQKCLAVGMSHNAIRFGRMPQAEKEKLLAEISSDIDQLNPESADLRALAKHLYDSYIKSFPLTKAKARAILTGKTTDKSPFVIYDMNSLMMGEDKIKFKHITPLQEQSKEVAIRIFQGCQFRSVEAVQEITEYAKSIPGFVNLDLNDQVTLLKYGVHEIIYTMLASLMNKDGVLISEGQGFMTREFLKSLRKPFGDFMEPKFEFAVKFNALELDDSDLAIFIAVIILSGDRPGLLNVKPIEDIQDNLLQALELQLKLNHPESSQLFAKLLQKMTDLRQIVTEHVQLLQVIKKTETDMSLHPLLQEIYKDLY
Procedure, shortened: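 Gain-of-signal endpoint relative to DMSO, derived from reporter mRNA levels quantified by RT-PCR and capillary electrophoresis. Cells were HepG2 transiently expressing a chimeric NR-Gal4 construct with GAL4-UAS reporters, exposed to chemicals for 24 h.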

[5] = target: Nuclear receptor subfamily 1 group I member 2 (Homo sapiens) (UniProt O75469); assay: ATG_PXR_TRANS: Attagene TRANS-FACTORIAL HepG2 Assay for human Pregnane X Receptor (PXR) (AID 2283008)
Sequence of Nuclear receptor subfamily 1 group I member 2 (Homo sapiens) (O75469 whole entry, looked up, the tested form may be a part): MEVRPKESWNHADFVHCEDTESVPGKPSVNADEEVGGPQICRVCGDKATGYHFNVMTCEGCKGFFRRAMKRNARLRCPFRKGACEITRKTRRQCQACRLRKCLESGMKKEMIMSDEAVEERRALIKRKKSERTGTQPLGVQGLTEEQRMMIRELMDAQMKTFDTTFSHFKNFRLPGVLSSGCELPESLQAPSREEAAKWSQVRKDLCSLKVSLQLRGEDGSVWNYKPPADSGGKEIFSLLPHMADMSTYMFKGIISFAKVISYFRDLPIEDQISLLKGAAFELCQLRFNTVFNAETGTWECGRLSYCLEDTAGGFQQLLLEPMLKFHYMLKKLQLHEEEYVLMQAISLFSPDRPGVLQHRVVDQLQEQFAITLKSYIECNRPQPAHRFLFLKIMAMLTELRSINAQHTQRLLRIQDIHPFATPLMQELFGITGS
Procedure, shortened: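 HepG2 cells transiently transfected with GAL4-UAS reporter units and PXR-Gal4 chimera, exposed 24 h. Reporter mRNA quantified by RT-PCR, fluorescent labelling, HpaI digestion and capillary electrophoresis; gain of signal vs DMSO.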

[6] = target: human Thyroid Receptor alpha (THRa1), THRA (gene 7067) (UniProt P10827); assay: ATG_THRa1_TRANS: Attagene TRANS-FACTORIAL HepG2 Assay for human Thyroid Receptor alpha (THRa1) (AID 2283014)
Sequence of human Thyroid Receptor alpha (THRa1), THRA (gene 7067) (P10827 whole entry, looked up, the tested form may be a part): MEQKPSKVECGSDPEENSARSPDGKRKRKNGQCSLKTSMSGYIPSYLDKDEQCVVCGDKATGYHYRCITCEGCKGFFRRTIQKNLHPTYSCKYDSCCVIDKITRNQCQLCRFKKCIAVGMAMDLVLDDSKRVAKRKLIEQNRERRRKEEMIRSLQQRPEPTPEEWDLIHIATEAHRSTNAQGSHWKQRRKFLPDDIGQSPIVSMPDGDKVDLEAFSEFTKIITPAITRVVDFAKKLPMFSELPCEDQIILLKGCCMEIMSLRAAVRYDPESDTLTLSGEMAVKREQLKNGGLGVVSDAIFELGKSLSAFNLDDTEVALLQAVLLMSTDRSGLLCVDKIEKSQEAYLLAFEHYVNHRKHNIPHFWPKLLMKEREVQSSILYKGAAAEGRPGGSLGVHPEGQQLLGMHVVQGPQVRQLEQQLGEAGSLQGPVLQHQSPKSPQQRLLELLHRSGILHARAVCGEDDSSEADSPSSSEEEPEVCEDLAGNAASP
Procedure, shortened: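 Reporter transcript induction, read by capillary electrophoresis of 6-FAM-labelled RT-PCR products, reflects activity of a transfected THRa1-Gal4 fusion in HepG2 liver cells. Cells were dosed for 24 h; activity was fitted in the positive direction against DMSO.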

[7] = read-out: E-selectin (Homo sapiens) (UniProt P16581); assay: BSK_3C_Eselectin: BioMAP Diversity Plus: 3C Assay for Eselectin Biomarker Activity (AID 2283015; active = hit-call score of the fitted dose curve at least 0.9, where 1 is the maximum; inactive = score below 0.9); conditions: primary human endothelial cells (HUVEC); actives raise or lower the signal
Procedure, shortened: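 ELISA read-out of E-selectin on endothelial monolayers after 24 h chemical treatment. Human umbilical vein primary cells served as the system, with DMSO defining baseline activity for bidirectional fitting.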

[8] = read-out: Interleukin-1 alpha (IL1a), IL1A (gene 3552); assay: BSK_BE3C_IL1a: BioMAP Diversity Plus: BE3C Assay for Interleukin-1 alpha (IL1a) Biomarker Activity (AID 2283016; active = hit-call score of the fitted dose curve at least 0.9, where 1 is the maximum; inactive = score below 0.9); conditions: primary human bronchial epithelial cells; actives raise or lower the signal
Procedure, shortened: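 Human primary bronchial epithelial cells, 24 h chemical exposure; IL-1a quantified by ELISA, fitted bidirectionally against DMSO. Cytotoxicity assessed in parallel by SRB total-protein staining at the time of measurement.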

[9] = read-out: Monocyte Chemoattractant Protein-1 (MCP1), CCL2 (gene 6347); assay: BSK_3C_MCP1: BioMAP Diversity Plus: 3C Assay for Monocyte Chemoattractant Protein-1 (MCP1) Biomarker Activity (AID 2283017; active = hit-call score of the fitted dose curve at least 0.9, where 1 is the maximum; inactive = score below 0.9); conditions: primary human endothelial cells (HUVEC); actives raise or lower the signal
Procedure, shortened: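 ELISA read-out of MCP-1 from human umbilical vein endothelial cell cultures harvested 24 h post-dosing. Gain or loss of signal was fitted relative to DMSO.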

[10] = read-out: Monocyte Chemoattractant Protein-1 (MCP1), CCL2 (gene 6347); assay: BSK_4H_MCP1: BioMAP Diversity Plus: 4H Assay for Monocyte Chemoattractant Protein-1 (MCP1) Biomarker Activity (AID 2283018; active = hit-call score of the fitted dose curve at least 0.9, where 1 is the maximum; inactive = score below 0.9); conditions: primary human endothelial cells (HUVEC); actives raise or lower the signal
Procedure, shortened: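 Human umbilical vein endothelial cells (4H system) exposed to chemicals for 24 h in 96-well format. MCP-1 measured by ELISA; bidirectional fitting against DMSO, with SRB total-protein staining in parallel cultures for cytotoxicity.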

[11] = read-out: Human Leukocyte Antigen - DR isotype (HLADR), HLA-DRA (gene 3122); assay: BSK_3C_HLADR: BioMAP Diversity Plus: 3C Assay for Human Leukocyte Antigen - DR isotype (HLADR) Biomarker Activity (AID 2283019; active = hit-call score of the fitted dose curve at least 0.9, where 1 is the maximum; inactive = score below 0.9); conditions: primary human endothelial cells (HUVEC); actives raise or lower the signal
Procedure, shortened: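 ELISA readout of surface HLA-DR on human umbilical vein endothelium, taken 24 h after chemical treatment. Gain- and loss-of-signal were both fitted relative to DMSO.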

[12] = read-out: Interleukin-8 (IL8), CXCL8 (gene 3576); assay: BSK_3C_IL8: BioMAP Diversity Plus: 3C Assay for Interleukin-8 (IL8) Biomarker Activity (AID 2283020; active = hit-call score of the fitted dose curve at least 0.9, where 1 is the maximum; inactive = score below 0.9); conditions: primary human endothelial cells (HUVEC); actives raise or lower the signal
Procedure, shortened: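 Primary human umbilical vein endothelial cells were dosed for 24 h. IL-8 was quantified by ELISA and fitted bidirectionally against DMSO. Cytotoxicity was assessed in parallel cultures by SRB staining at 560 nm.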

[13] = target: Retinoic acid receptor alpha (Homo sapiens) (UniProt P10276); assay: ATG_RARa_TRANS: Attagene TRANS-FACTORIAL HepG2 Assay for human Retinoic Acid Receptor alpha (RARa) (AID 2283005);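 for AC50: potency for increased reporter signal meaning RARa activation over DMSO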
Sequence of Retinoic acid receptor alpha (Homo sapiens) (P10276 whole entry, looked up, the tested form may be a part): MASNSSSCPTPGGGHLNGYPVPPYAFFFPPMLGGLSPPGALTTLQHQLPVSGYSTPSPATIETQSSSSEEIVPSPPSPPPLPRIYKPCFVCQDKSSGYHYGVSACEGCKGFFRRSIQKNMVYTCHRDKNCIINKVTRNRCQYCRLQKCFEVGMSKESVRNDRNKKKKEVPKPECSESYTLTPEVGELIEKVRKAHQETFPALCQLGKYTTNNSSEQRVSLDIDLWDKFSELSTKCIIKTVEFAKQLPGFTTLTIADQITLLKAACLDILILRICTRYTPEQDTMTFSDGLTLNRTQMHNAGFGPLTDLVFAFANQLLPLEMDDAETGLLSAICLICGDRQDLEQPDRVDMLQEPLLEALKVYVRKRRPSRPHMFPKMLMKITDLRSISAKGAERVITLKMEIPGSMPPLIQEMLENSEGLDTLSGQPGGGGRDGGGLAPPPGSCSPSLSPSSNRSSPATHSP
Procedure, shortened: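 HepG2 transiently transfected with multiplex GAL4-UAS reporter units including a human RARa–GAL4 chimera; 24 h compound exposure. Reporter mRNA quantified by RT-PCR, 6-FAM labeling and capillary electrophoresis; gain of signal versus DMSO.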

[14] = target: human Retinoic Acid Receptor gamma (RARg), RARG (gene 5916) (UniProt P13631); assay: ATG_RARg_TRANS: Attagene TRANS-FACTORIAL HepG2 Assay for human Retinoic Acid Receptor gamma (RARg) (AID 2283009);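 for AC50: AC50 is for reporter induction above DMSO meaning RARg activation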
Sequence of human Retinoic Acid Receptor gamma (RARg), RARG (gene 5916) (P13631 whole entry, looked up, the tested form may be a part): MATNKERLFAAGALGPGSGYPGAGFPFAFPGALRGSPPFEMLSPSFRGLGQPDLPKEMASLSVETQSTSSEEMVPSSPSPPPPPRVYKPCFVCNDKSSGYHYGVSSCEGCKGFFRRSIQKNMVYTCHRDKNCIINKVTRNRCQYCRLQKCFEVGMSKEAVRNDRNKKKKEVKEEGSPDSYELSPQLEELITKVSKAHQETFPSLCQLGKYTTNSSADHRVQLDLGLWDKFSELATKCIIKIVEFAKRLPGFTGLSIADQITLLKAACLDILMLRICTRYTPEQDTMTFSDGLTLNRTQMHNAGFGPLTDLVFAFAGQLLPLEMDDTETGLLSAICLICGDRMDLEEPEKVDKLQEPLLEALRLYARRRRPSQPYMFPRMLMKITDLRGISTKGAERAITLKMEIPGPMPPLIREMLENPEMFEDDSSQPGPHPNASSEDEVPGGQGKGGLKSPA
Procedure, shortened: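 HepG2 transiently transfected with GAL4-UAS reporter units and chimeric NR-Gal4 constructs; 24 h compound exposure. Reporter mRNA quantified by RT-PCR, FAM labeling, HpaI digestion and capillary electrophoresis; gain-of-signal versus DMSO.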

[15] = target: human RAR-related Orphan Receptor gamma (RORg), RORC (gene 6097) (UniProt P51449); assay: ATG_RORg_TRANS: Attagene TRANS-FACTORIAL HepG2 Assay for human RAR-related Orphan Receptor gamma (RORg) (AID 2283011)
Procedure, shortened: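 First, HepG2 liver cells were transfected with GAL4-UAS-driven reporter constructs and the RORg-Gal4 fusion. Next, they were treated with chemical for 24 h. Finally, reporter mRNA was quantified by RT-PCR and capillary electrophoresis, with upward activity fitted against DMSO.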

[16] = target: Retinoic acid receptor RXR-alpha (Homo sapiens) (UniProt P19793); assay: ATG_RXRa_TRANS: Attagene TRANS-FACTORIAL HepG2 Assay for human Retinoid X Receptor alpha (RXRa) (AID 2283012)
Sequence of Retinoic acid receptor RXR-alpha (Homo sapiens) (P19793 whole entry, looked up, the tested form may be a part): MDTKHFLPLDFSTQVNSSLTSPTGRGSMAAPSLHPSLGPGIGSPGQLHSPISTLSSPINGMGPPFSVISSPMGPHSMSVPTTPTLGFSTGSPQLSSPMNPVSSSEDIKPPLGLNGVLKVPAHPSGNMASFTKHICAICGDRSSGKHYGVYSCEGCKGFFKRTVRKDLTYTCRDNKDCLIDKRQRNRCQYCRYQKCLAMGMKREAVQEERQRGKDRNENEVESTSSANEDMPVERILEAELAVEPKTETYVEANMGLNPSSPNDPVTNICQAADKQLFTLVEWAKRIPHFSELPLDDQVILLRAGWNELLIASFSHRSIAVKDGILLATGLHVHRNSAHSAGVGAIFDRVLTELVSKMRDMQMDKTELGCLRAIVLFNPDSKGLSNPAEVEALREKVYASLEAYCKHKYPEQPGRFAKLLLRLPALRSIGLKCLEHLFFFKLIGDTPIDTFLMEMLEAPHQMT
Procedure, shortened: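 HepG2 cells transiently transfected with GAL4-UAS reporter units and chimeric RXRa-Gal4 protein, treated 24 h. Reporter mRNA measured by RT-PCR, fluorescent labelling, HpaI digestion and capillary electrophoresis. Induction fitted against DMSO.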

[17] = target: human Retinoid X Receptor beta (RXRb), RXRB (gene 6257) (UniProt P28702); assay: ATG_RXRb_TRANS: Attagene TRANS-FACTORIAL HepG2 Assay for human Retinoid X Receptor beta (RXRb) (AID 2283013)
Sequence of human Retinoid X Receptor beta (RXRb), RXRB (gene 6257) (P28702 whole entry, looked up, the tested form may be a part): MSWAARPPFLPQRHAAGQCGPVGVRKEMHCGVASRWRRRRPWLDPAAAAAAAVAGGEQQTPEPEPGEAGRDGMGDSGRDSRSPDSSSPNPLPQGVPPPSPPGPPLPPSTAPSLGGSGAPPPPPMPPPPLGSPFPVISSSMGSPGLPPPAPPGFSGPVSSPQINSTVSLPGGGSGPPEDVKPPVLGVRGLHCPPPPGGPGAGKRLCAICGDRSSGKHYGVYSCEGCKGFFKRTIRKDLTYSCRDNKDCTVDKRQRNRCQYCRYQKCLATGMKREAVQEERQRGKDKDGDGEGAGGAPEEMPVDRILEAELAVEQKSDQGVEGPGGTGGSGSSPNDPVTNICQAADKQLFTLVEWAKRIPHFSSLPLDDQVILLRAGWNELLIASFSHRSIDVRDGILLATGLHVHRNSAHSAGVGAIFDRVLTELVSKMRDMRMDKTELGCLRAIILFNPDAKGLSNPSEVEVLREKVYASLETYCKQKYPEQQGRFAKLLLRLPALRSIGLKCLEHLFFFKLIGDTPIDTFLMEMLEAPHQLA
Procedure, shortened: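 HepG2 cells were transiently transfected with multiplexed GAL4-UAS reporters and a chimeric RXRb-Gal4 construct, then exposed for 24 h. Reporter mRNA was quantified by RT-PCR, FAM labeling, HpaI digestion and capillary electrophoresis; gain of signal was scored against DMSO.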

[18] = target: human Retinoic Acid Receptor beta (RARb), RARB (gene 5915) (UniProt P10826); assay: ATG_RARb_TRANS: Attagene TRANS-FACTORIAL HepG2 Assay for human Retinoic Acid Receptor beta (AID 2283004)
Sequence of human Retinoic Acid Receptor beta (RARb), RARB (gene 5915) (P10826 whole entry, looked up): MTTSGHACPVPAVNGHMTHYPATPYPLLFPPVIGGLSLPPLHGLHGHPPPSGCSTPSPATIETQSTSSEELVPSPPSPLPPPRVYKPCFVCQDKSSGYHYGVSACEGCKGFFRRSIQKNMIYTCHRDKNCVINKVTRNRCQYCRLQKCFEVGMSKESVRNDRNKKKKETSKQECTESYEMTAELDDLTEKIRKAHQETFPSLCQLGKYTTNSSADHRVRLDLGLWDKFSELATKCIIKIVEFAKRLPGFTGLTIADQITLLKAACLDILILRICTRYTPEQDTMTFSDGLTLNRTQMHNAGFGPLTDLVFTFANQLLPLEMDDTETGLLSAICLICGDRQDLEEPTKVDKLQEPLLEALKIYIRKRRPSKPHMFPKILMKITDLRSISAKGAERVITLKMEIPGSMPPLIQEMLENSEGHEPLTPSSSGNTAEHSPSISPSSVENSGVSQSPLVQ
Procedure, shortened: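 Transient transfection of HepG2 with multiple reporter units → chemical dosing, 24 h → total RNA isolation → RT with oligo(dT) → reporter-specific PCR, 6-FAM primer extension, HpaI digest → capillary electrophoresis. Positive direction vs DMSO control.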

[19] = target: human RAR-related Orphan Receptor beta (RORb), RORB (gene 6096) (UniProt Q92753); assay: ATG_RORb_TRANS: Attagene TRANS-FACTORIAL HepG2 Assay for human RAR-related Orphan Receptor beta (RORb) (AID 2283010)
Sequence of human RAR-related Orphan Receptor beta (RORb), RORB (gene 6096) (Q92753 whole entry, looked up, the tested form may be a part): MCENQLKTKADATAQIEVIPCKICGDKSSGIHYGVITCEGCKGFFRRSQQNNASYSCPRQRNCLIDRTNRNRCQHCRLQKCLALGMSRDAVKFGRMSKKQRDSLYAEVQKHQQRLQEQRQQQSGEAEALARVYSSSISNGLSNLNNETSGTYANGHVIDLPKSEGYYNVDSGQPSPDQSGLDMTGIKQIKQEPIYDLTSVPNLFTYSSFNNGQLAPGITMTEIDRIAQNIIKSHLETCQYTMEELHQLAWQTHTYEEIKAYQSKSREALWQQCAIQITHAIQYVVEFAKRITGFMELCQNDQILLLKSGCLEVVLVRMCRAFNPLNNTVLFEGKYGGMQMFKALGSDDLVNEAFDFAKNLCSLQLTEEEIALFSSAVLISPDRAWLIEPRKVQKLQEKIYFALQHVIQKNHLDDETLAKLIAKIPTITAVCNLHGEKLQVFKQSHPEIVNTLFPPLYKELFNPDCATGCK
Procedure, shortened: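 HepG2 cells transiently transfected with GAL4-UAS reporter units expressing chimeric NR-Gal4 protein; reporter mRNA measured 24 h after dosing by RT-PCR, 6-FAM labelling and capillary electrophoresis. Gain-of-signal fitted relative to DMSO baseline.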

Measured: AC50

Sequence of E-selectin (Homo sapiens) (P16581 whole entry, looked up): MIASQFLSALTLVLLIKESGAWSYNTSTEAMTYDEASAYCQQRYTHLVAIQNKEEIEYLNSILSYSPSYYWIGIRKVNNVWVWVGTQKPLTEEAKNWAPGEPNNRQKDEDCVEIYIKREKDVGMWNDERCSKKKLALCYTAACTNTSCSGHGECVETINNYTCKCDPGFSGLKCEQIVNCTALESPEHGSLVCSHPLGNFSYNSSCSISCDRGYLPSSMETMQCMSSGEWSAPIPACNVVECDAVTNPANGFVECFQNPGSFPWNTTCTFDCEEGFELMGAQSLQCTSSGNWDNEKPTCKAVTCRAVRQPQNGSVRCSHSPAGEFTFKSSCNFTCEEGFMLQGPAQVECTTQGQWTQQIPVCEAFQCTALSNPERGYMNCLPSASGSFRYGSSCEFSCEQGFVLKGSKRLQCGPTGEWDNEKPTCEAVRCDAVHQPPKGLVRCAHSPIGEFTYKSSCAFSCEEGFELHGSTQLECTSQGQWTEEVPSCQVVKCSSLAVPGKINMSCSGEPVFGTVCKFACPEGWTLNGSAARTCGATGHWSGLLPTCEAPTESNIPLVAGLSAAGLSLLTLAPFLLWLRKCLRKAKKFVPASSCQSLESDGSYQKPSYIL

c1ccc(CCc2ccccc2)cc1
inactive: [1] | [2] | [4] | [6]
active: [3] 30.9 µM | [5] 31.6 µM | [7] 28.7 µM | [8] 27 µM | [9] 28.5 µM | [10] 32.1 µM | [11] 15.3 µM | [12] 25.8 µM

CCCCCCC(CO)CCCC (stereo not given)
inactive: [1] | [2] | [3] | [13] | [4] | [5] | [14] | [15] | [16] | [7] | [8] | [9] | [10] | [11] | [12]
active: [17] 54.8 µM

C=CC(=O)OCCC#N
active: [4] 6.89 µM
inactive: [1] | [2] | [18] | [13] | [5] | [14] | [19] | [15] | [16] | [17] | [6]

O=C1OC(=O)c2c(Cl)c(Cl)c(Cl)c(Cl)c21
inactive: [1] | [2] | [18] | [19] | [16] | [6]

CCCCN(CCCC)C(=O)N(CCCC)CCCC
active: [3] 10.7 µM | [4] 15.9 µM | [7] 6.65 µM | [8] 8.05 µM | [9] 8.46 µM | [10] 6.41 µM | [11] 6.8 µM | [12] 4.98 µM
inactive: [1] | [2] | [14] | [16] | [6]

c1ccc(Oc2ccccc2)cc1
inactive: [1] | [2] | [18] | [5] | [15] | [16] | [8]
active: [3] 32.2 µM | [7] 35.9 µM | [9] 30.3 µM | [10] 32.9 µM | [11] 32.8 µM | [12] 20 µM

CCc1cc(Cc2cc(CC)cc(C(C)(C)C)c2O)c(O)c(C(C)(C)C)c1
active: [1] 51.9 µM | [13] 8.99 µM | [4] 7.31 µM | [5] 0.028 µM | [14] 9.1 µM | [17] 5.71 µM
inactive: [2] | [18] | [16] | [6]

COC(C)(C)CCO
inactive: [1] | [2] | [18] | [5] | [15]

Cc1ncc([N+](=O)[O-])n1CCO
inactive: [1] | [2] | [18] | [5] | [19] | [15] | [16] | [17]

O=CN1CCOCC1
inactive: [1] | [2] | [3] | [4] | [5] | [19] | [15] | [16] | [17] | [7] | [8] | [9] | [10] | [11] | [12]
